The first assay can be described thus: HepG2 cell viability effects, profiling panel, calcein-AM fluorescence, 48 h, basal (AID 1164). The following applies: higher = more signal.
Consider `O=C1c2ccccc2C(=O)C2CC([C@H]3Oc4ccccc4S(=O)(=O)N4CCC[C@@H]34)=CCC12` (stereo not given in full), for which the z-score is 1.13. As to `CCOC(=O)C1=CC[C@@H](c2cccc(Br)c2)N(S(=O)(=O)c2ccc(C)cc2)[C@H]1c1ccc([N+](=O)[O-])cc1`, the z-score is -0.203.

Take `C#CCOC(=O)N[C@H](C=CCCCC)c1ccccc1`: the z-score was -0.517. As for `COCCOC(=O)N1C(=O)[C@@]2(c3ccccc31)[C@H](c1ccccc1OCCO)N1[C@H](c3ccccc3)[C@H](c3ccccc3)OC(=O)[C@H]1[C@@H]2C(=O)N1CCc2cc(OC)c(OC)cc2C1`, the z-score was -0.628. Regarding `CN1C(=O)C2C=CC(C(O)c3cccc4ccccc34)N(NC(=O)OC(C)(C)C)C2C1=O` (stereo not given), the z-score was -0.559.

As for `CN(C)C(=O)[C@@]1(Cc2ccccc2N=[N+]=[N-])N=C(c2ccc(OCCCO)cc2)O[C@H]1c1ccccc1N=[N+]=[N-]`, the z-score was -1.38.

Take `[N-]=[N+]=Nc1ccccc1[C@@H]1OC(c2ccc(OCCCO)cc2)=N[C@]1(CCS(=O)(=O)c1ccccc1)C(=O)NCc1ccccc1`: the z-score was 0.82. Consider `CC(C)C(CO)N1C(=O)[C@@H]2[C@H]3C(=O)OCC=C[C@H]3OC23C=CCN(CCN2CCOCC2)C(=O)[C@@H]13` (stereo not given in full), for which the z-score was -0.434. As for `CN(C)C(=O)[C@@]1(CCC(=O)OC(C)(C)C)N=C(c2ccc(OCCCO)cc2)O[C@H]1c1ccccc1N=[N+]=[N-]`, the z-score was -0.34. Consider `C=CCNC(=O)[C@H]1[C@@H]2C(=O)O[C@@H](c3ccccc3)[C@@H](c3ccccc3)N2[C@@H](c2ccc(O)cc2)[C@]12C(=O)N(C(=O)OCCOC)c1ccc(C#CC3(O)CCCCCC3)cc12`, for which the z-score is 2.26. Still for that read-out and setting: then `CCOC(=O)C1=CC[C@@H](c2ccc(N(CC)CC)cc2)N(S(=O)(=O)c2ccc(C)cc2)[C@H]1c1ccc([N+](=O)[O-])cc1`, with 0.203; and `CCCNC(=O)[C@@]1(Sc2ccc(C)cc2)CC(=O)N(Cc2ccccc2)[C@@H]1c1ccc(CO)cc1I`, with 0.0653. In the case of `C[N+](C)(C)CCCCCCNC(=O)[C@H]1C[C@H]2C(=O)N3CCC[C@H]3C(=O)N2[C@H]1c1cccc(OCCO)c1`, the z-score was -0.684. In the case of `O=C(O)[C@]1(CCS(=O)(=O)c2ccccc2)N=C(c2ccc(OCCCO)cc2)O[C@@H]1c1ccccc1`, the z-score was 0.296.

The nature of another assay: MM1S cell viability effects, profiling panel, calcein-AM fluorescence, 48 h, basal (AID 1165).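 Also: viability of MM1S multiple myeloma cells under basal unstimulated conditions.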 The following applies: higher = more signal.
`CCOc1cc(C(O)C2C=CC3C(=O)NC(=O)C3N2Nc2ccccn2)ccc1O` (stereo not given): the z-score is -0.369.

For the molecule `Cc1cc(C)c(C(O)C2C=CC3C(=O)N(c4ccccc4)C(=O)C3N2Nc2ccccc2)c(C)c1` (stereo not given), the z-score was 0.541. With `CCCC=C(CCC)[C@@H](NS(=O)(=O)c1ccccc1)c1ccc(C(F)(F)F)cc1`, the z-score was -2.55. With `COCCCNC(=O)[C@@]1(Cc2ccccc2)COC(c2ccc(OCCCO)cc2)=N1`, the z-score is -0.35. For the molecule `C[C@@]1([C@@H](NC(=O)c2cccs2)c2ccc(-c3ccccc3)cc2)C[C@H]1C1CCCCC1`, the z-score was -2.17. The same measure, in the same setting: under `COc1ccc(C#Cc2ccc3c(c2)[C@]2(C(=O)N3)[C@H](c3ccc(OCCO)cc3)N3[C@H](c4ccccc4)[C@H](c4ccccc4)OC(=O)[C@H]3[C@@H]2C(=O)N2CCN(c3ncccn3)CC2)cc1` stands 0.496; under `CC(C)C[C@@H]1NC(=O)[C@@H]2C[C@H](C(=O)NCc3ccc(F)cc3)[C@H](c3ccc(O)cc3)N2C1=O`, -0.199.

As for `CCCN1C(=O)[C@@H]2Cc3c([nH]c4ccccc34)[C@@H](c3cccc(O)c3)N2C1=O`, the z-score was 0.342. As for `COC(=O)[C@@]1(Cc2ccc(OC)cc2)[C@H]2c3cc(C(=O)N4CCCC4)n(CCc4ccc(O)c(OC)c4)c3C[C@H]2CN1C(=O)c1ccccc1`, the z-score was -1.03. `C=CC[C@]1(C(=O)NCC(O)CO)N=C(c2ccc(OCCCO)cc2)O[C@H]1c1ccccc1N=[N+]=[N-]` (stereo not given in full): the z-score was -1.16. On the same count and under the same terms, then `COc1ccc([Si](C)(C)[C@@H]2[C@@H](CCO)O[C@]3(C(=O)N(Cc4ccc(N5C(=O)c6ccccc6Oc6ccccc65)cc4)c4ccccc43)[C@H]2C)cc1`, with -2.31; and `COC(=O)[C@@]1(Cc2ccccc2N=[N+]=[N-])N=C(c2ccc(OCCCO)cc2)O[C@H]1c1ccccc1`, with -3.58.

On to `C=C(COC)/C(=C/C[C@@H](OC(=O)c1ccncc1)c1cccc(OCCO)c1)c1cc(C(=O)OC)ccc1OC`, for which the z-score is -2.22. Regarding `COCCCNC(=O)[C@]1(Cc2ccccc2)N=C(c2ccc(OCCCO)cc2)O[C@@H]1c1ccccc1N=[N+]=[N-]`, the z-score was -1.78. As to `Cc1ccccc1C(O)C1C=CC2C(=O)N(C)C(=O)C2N1Nc1ccc([N+](=O)[O-])cc1[N+](=O)[O-]` (stereo not given), the z-score is -1.04. For the molecule `CCCCCCCCCCC(O)C1C=CC2C(=O)NC(=O)C2N1Nc1ccccn1` (stereo not given), the z-score is -3.81. As for `Cc1ccc(S[C@]2(C(=O)O)CC(=O)N(C3CCCCC3)[C@@H]2c2ccc(CO)cc2)cc1`, the z-score is -0.634. Consider `CC(C)c1ccc(NN2C(C(O)c3ccccn3)C=CC3C(=O)N(c4ccccc4)C(=O)C32)cc1` (stereo not given), for which the z-score was 0.741. With `COc1ccc(C(=O)Nc2ccc(CN3C(=O)[C@@]4(O[C@@H](CC(=O)N5Cc6ccccc6C[C@H]5CO)[C@H]([Si](C)(C)c5ccc(OC)cc5)[C@H]4C)c4ccccc43)cc2)cc1`, the z-score is -1.84. In the case of `CCOC(=O)C[C@H]1[C@H](OC(=O)c2cc3ccccc3oc2=O)[C@@H](NC(=O)c2ccc3ccccc3n2)c2cc(OCCCO)ccc2N1C(=O)c1ccc2ccccc2n1`, the z-score was -0.255. Still for that read-out and setting: under `COC(=O)[C@]1(Cc2ccccc2CN=[N+]=[N-])N=C(c2ccc(OCCCO)cc2)O[C@@H]1c1ccccc1` stands -3.58; under `COC(=O)[C@@]1(Cc2ccccc2)[C@H]2c3cc(C(=O)N4CCCC4)n(Cc4ccccc4)c3C[C@H]2CN1C(=O)c1ccccc1`, -2.96. As to `O=C1c2ccccc2C(=O)C2CC([C@H]3Oc4ccccc4S(=O)(=O)N4CCC[C@@H]34)=CCC12` (stereo not given in full), the z-score was -2.53. As for `CCOC(=O)C1=CC[C@@H](c2cccc(Br)c2)N(S(=O)(=O)c2ccc(C)cc2)[C@H]1c1ccc([N+](=O)[O-])cc1`, the z-score is -1.07. `C#CCOC(=O)N[C@H](C=CCCCC)c1ccccc1`: the z-score was -0.334. For `COCCOC(=O)N1C(=O)[C@@]2(c3ccccc31)[C@H](c1ccccc1OCCO)N1[C@H](c3ccccc3)[C@H](c3ccccc3)OC(=O)[C@H]1[C@@H]2C(=O)N1CCc2cc(OC)c(OC)cc2C1`, the z-score was -1.87. Consider `CN1C(=O)C2C=CC(C(O)c3cccc4ccccc34)N(NC(=O)OC(C)(C)C)C2C1=O` (stereo not given), for which the z-score is -0.248. The same measure, in the same setting: under `CN(C)C(=O)[C@@]1(Cc2ccccc2N=[N+]=[N-])N=C(c2ccc(OCCCO)cc2)O[C@H]1c1ccccc1N=[N+]=[N-]` stands -3.16. As for `[N-]=[N+]=Nc1ccccc1[C@@H]1OC(c2ccc(OCCCO)cc2)=N[C@]1(CCS(=O)(=O)c1ccccc1)C(=O)NCc1ccccc1`, the z-score is -0.723. In the case of `CC(C)C(CO)N1C(=O)[C@@H]2[C@H]3C(=O)OCC=C[C@H]3OC23C=CCN(CCN2CCOCC2)C(=O)[C@@H]13` (stereo not given in full), the z-score is -0.201. Consider `CN(C)C(=O)[C@@]1(CCC(=O)OC(C)(C)C)N=C(c2ccc(OCCCO)cc2)O[C@H]1c1ccccc1N=[N+]=[N-]`, for which the z-score is -0.956. In the case of `C=CCNC(=O)[C@H]1[C@@H]2C(=O)O[C@@H](c3ccccc3)[C@@H](c3ccccc3)N2[C@@H](c2ccc(O)cc2)[C@]12C(=O)N(C(=O)OCCOC)c1ccc(C#CC3(O)CCCCCC3)cc12`, the z-score is -1.2. For `CCOC(=O)C1=CC[C@@H](c2ccc(N(CC)CC)cc2)N(S(=O)(=O)c2ccc(C)cc2)[C@H]1c1ccc([N+](=O)[O-])cc1`, the z-score was -0.0595. Still for that read-out and setting: then `CCCNC(=O)[C@@]1(Sc2ccc(C)cc2)CC(=O)N(Cc2ccccc2)[C@@H]1c1ccc(CO)cc1I`, with -2.18. Regarding `C[N+](C)(C)CCCCCCNC(=O)[C@H]1C[C@H]2C(=O)N3CCC[C@H]3C(=O)N2[C@H]1c1cccc(OCCO)c1`, the z-score is 0.429. In the case of `O=C(O)[C@]1(CCS(=O)(=O)c2ccccc2)N=C(c2ccc(OCCCO)cc2)O[C@@H]1c1ccccc1`, the z-score was -1.2.

The record behind these values is PubChem BioAssay.
Also: test concentration not given here.
